ALDH1A1 inh: qHTS Assay for Inhibitors of Aldehyde Dehydrogenase 1 (ALDH1A1). Aldehyde dehydrogenase 1A1 (Homo sapiens), P00352. Purified ALDH1A1, NADH fluorescence, propionaldehyde substrate. Potency, µM (titrated, usually from 75.3 µM), inactives show at the highest dose activity, negative = inhibition, usual class: inhibitors. hit rate 7.3% among 220,000. AID 1030, 2008;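 note: potency is the fitted concentration of half-maximal effect; plate controls were no enzyme wells and a reference inhibitor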
Target sequence (P00352 whole entry, looked up): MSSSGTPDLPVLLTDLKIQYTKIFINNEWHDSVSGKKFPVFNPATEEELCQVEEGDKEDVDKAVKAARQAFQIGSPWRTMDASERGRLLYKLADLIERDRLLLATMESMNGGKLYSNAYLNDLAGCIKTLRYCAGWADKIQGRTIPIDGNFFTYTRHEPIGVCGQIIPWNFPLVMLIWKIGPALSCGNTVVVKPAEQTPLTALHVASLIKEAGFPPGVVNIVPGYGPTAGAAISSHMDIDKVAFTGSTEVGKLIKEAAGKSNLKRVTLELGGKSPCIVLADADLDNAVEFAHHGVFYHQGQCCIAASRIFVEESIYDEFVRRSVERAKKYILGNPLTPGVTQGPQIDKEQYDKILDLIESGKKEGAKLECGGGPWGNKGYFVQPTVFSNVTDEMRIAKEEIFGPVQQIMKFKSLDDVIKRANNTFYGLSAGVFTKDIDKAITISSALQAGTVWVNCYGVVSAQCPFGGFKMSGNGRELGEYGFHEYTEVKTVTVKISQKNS
PNC assembly inh: High Content Assay for Compounds that inhibit the Assembly of the Perinucleolar Compartment | PC3M PTB-GFP, PNC prevalence imaging, 16 h; stronger effect = lower value | activity change (PNC), negative = inhibition, % at 10 µM | AID 2417, 2010 | hit rate 3.1% among 140,000;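 active = readout at or below -70, meaning at least 70% loss of cells showing the perinucleolar compartment, a nuclear body marking cancer cells; inconclusive = readout between -30 and a set limit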;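 note: plate controls were DMSO wells for no effect and camptothecin positive control wells for full effect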
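Compounds are pinned in duplicate onto adhered PC3M cells stably expressing GFP-tagged PTB and incubated 16 h at 37 C. Cells are then fixed, nuclei stained with Hoechst, and PNC-positive cells counted.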
HPGD inh: qHTS Assay for Inhibitors of HPGD (15-Hydroxyprostaglandin Dehydrogenase); purified HPGD, NADH fluorescence kinetic, PGE2 substrate; Potency, µM, for the others: top-dose activity change, negative = inhibition, actives largely listed as inhibitors; hit rate 4.3% among 150,000; 15-hydroxyprostaglandin dehydrogenase [NAD(+)] (Homo sapiens), P15428; note: potency is the fitted concentration of half-maximal effect
Target sequence (P15428 whole entry, looked up): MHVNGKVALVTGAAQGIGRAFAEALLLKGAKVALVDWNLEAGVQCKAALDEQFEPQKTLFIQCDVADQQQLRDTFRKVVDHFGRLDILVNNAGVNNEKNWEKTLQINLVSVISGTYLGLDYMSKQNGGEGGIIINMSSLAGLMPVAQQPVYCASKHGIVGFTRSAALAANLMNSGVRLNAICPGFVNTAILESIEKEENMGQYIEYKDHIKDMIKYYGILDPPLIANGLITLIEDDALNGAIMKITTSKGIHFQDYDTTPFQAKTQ
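20 nM HPGD preincubated 15 min at room temperature with compound in 50 mM Tris-HCl pH 8, 0.01% Tween 20. Started with 1 mM NAD+ and 30 uM prostaglandin E2; NADH fluorescence (360/450 nm) read 5 times over 30-s intervals, last minus first.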
IMPase Li cell: qHTS Assay for Identifying the Cell-Membrane Permeable IMPase Inhibitors: Potentiation with Lithium; CHO-M1 cells, IP1 TR-FRET (IP-One), carbachol + lithium; Potency, µM (titrated, usually from 59.4 µM), inactives show at the highest dose activity, negative = IMPase inhibition, most hits filed as inhibitors; hit rate 0.35% among 210,000; AID 1457, 2008; active = well fitted inhibition curve with a large enough effect; inconclusive = small, poorly fitted or top-dose-only effect; inactive = no such curve, though single readings can be large or run the other way;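 note: IP1 builds up when IMPase is blocked and the TR-FRET signal falls; potency is the fitted concentration of half-maximal effect; plate controls were basal vehicle for no effect and high inhibitor control for full effect; nearly all actives have a fitted effect of over 50% in size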
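CHO cells stably expressing M1 receptor (2000/well) were cultured 16–30 h, then exposed to compounds with a small lithium addition for 30 min at 37C. IP1 was measured by TR-FRET competition; AC50 from Hill fits.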
IMPase inh: qHTS Assay for Identifying the Cell-Membrane Permeable IMPase Inhibitors | Inositol monophosphatase 1 (Rattus norvegicus), P97697 | CHO-M1 cells, IP1 accumulation, HTRF TR-FRET ratio | inhibition (IP1 accumulation), % at 46.1 µM | 120,000 tested, under 10 active | AID 901, 2007; active = well fitted curve in the direction sought with a large enough effect in the signal ratio, not every such curve was filed as active; inconclusive = small, poorly fitted or top-dose-only effect, or a change in a side signal; inactive = no such curve, though single readings can be large or run the other way; the % refers to the signal ratio;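 note: cells stimulated with carbachol in lithium chloride buffer; plate controls were DMSO basal wells for no effect and reference inhibitor wells for full effect; higher means more IMPase inhibition seen as more IP1 and lower FRET ratio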
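Seeded CHO-M1 cells were dosed with compound at up to 46 uM, stimulated with carbachol for 30 min, then lysed in IP-One detection reagents. Higher IP1 lowers the TR-FRET signal.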
Numbers without * were called inactive; ? = inconclusive; · = no result given; [ ] = another dose, or the depositor's remark. The list is not random: actives were taken first. Their share in the collection is about 11%. Unless noted, calls come from the whole dose curve; as a rule, active = well fitted inhibition curve with a large enough effect (not every such curve was filed as active); inconclusive = small, poorly fitted or top-dose-only effect, or another doubt; inactive = no such curve, though single readings can be large or run the other way. Unless noted, % is set by controls: 0 for no effect and ±100 for the full control effect.

SMILES | ALDH1A1 inh | PNC assembly inh | HPGD inh | IMPase Li cell | IMPase inh
Cc1cc(N2CCCCC2)n2nc(C)c(-c3ccccc3)c2n1 | -9% | -82* | · | · | 10
Cc1nn(-c2ccccc2)c(C)c1/C=N/NC(=O)c1cc(-c2cccc3ccccc23)n[nH]1 | 1% | 38 | -20% | 19% | 4
CCOC(=O)CSc1nc(=O)n2cccc(C)c2n1 | -8% | · | · | -5% | ·
CN1CSC2=C(C#N)C(c3cccc(OCc4ccccc4)c3)CC(=O)N2C1 (configuration not stated) | 7.9µM* | 27 | 14µM* | 5%[38.3 µM] | -2
CCC1CCc2nc3sc(C(=O)Nc4cccc(F)c4)c(N)c3cc2C1 (configuration not stated) | · | · | · | · | -4
COC(=O)CSc1nnc(-c2ccc(NS(=O)(=O)c3ccccc3)cc2)o1 | 2% | -9 | 18µM* | -2%[38.3 µM] | 0
Fc1ccc(CSc2ccc3nnc(-c4cccnc4)n3n2)cc1 | 2% | · | · | 6% | ·
C=CCN(CC=C)C(=S)NC(=O)c1ccc(OC)cc1 | 15µM* | · | · | -1% | ·
NCCC[C@@H](CC(=O)N[C@@H]1CCCC[C@H]1C(=O)N[C@H](CC(=O)N[C@@H](CCC(=O)O)CC(=O)O)Cc1ccccc1)NC(=O)C[C@H](Cc1ccccc1)NC(=O)[C@@H]1CCCC[C@H]1N | 6% | · | -2% | -5% | ·
CCCC(=O)Nc1ccccc1-c1nnn(CC(=O)Nc2ccc(OC)cc2)n1 | 15% | -81* | -5% | 23%[38.3 µM] | -1
Fc1ccc(Nc2ccnc(-c3ccc4c(c3)OCO4)n2)cc1 | -6% | · | · | 8% | ·
Cc1cc(C)c(S(C)(=O)=O)c(Oc2ccc(F)cc2)n1 | -41% | 74 | -5% | -19%[38.3 µM] | 4
Cn1c(SCC(=O)NCCN2C(=O)CSC2=O)nnc1-c1ccccc1 | 9% | -82* | 3% | -3% | ·
O=C1CC(N2CCN(c3ccccc3Cl)CC2)C(=O)N1c1ccccc1 (configuration not stated) | 25µM* | -11 | -13% | 8%[38.3 µM] | 1
COc1ccccc1OCC(=O)N1CCN(c2ccccc2OC)CC1 | 4% | ? | -14% | -4%[38.3 µM] | -7
NNC(=O)CCc1ccc2ccc3ccccc3c2c1 | -11%[13.5 µM] | · | -11% | 10% | ·
CC(Sc1ncc(C#N)c(N)n1)C(=O)Nc1ccccc1 (configuration not stated) | -3% | -112* | -2% | 1% | 10
O=C(c1csnn1)N1CCC2(CC1)CCN(c1ccccc1)CC2 | 13% | · | -12% | -4% | ·
O=C(NC1CCCC1)c1ccc(Br)o1 | -3% | -85* | 16µM* | 16%[38.3 µM] | -5
CC[n+]1ccccc1/C=C/c1ccc(N(C)C)cc1 | ? | · | · | 32% | ·
C/C(=C\CNc1ncnc2c1ncn2[C@@H]1O[C@H](CO)[C@@H](O)[C@H]1O)CO | -9% | · | -13% | -3% | ·
COc1ccc(OCC(=O)N2CCN(C(=O)c3cccc(OC)c3)CC2)cc1 | · | · | · | · | 4
COc1ccc(/C=C(\C#N)C(=O)Nc2cc(S(=O)(=O)N3CCOCC3)ccc2N2CCCC2)cc1 | 10µM* | 7 | 13µM* | 5% | ·
O=C(CSc1nccn1-c1ccccc1)Nc1ccc2c(c1)OCO2 | ? | -21 | -18% | 4%[38.3 µM] | 0
O=C(N/N=C\c1ccc(Oc2ccccc2)cc1)c1csnn1 | 9% | · | · | -1% | ·
SMILES | ALDH1A1 inh | PNC assembly inh | HPGD inh | IMPase Li cell | IMPase inh
CN=C1NN=C(c2cc(C)n(-c3ccc(Cl)cc3)c2C)CS1 | 8.9µM* | · | · | 0% | ·
O=C(CN1C(=O)CSc2ccccc21)N1CCc2ccccc21 | -9% | -90* | -5% | 17%[38.3 µM] | 11
COc1ccccc1NC(=O)C1=C(C)NC(=O)NC1c1cc(C)cs1 (configuration not stated) | 4% | 62 | 0% | -11% | ·
C(=N\N1CCN(c2ccccn2)CC1)/c1ccccn1 | -2% | · | · | · | ·
COc1ccc2[nH]c(=O)c(CN(CCc3ccccc3)Cc3nnnn3CC3CCCO3)cc2c1 (configuration not stated) | ? | ? | ? | -3%[38.3 µM] | 6
Cc1ccc(CNC(=O)c2ccc(COc3ccccc3)cc2)cc1 | 3% | ? | -1% | -1% | ·
O=C(COc1cccnc1[N+](=O)[O-])c1ccc(Cl)s1 | 0.71µM* | · | · | · | ·
CCN(CC)C(NC(=O)Cc1ccccc1)C(Cl)(Cl)Cl (configuration not stated) | ? | -8 | 14µM* | -3%[38.3 µM] | 1
N#CC1=C(SCc2ccccc2)NC(=O)CC1c1ccccc1 (configuration not stated) | ? | -24 | -11% | 16% | -5
CC1(C)CC(=O)c2sc(NC(=O)c3ccc4ncsc4c3)nc2C1 | 3.5µM* | -19 | ? | 13%[38.3 µM] | -3
COc1cccc(-n2c(C)cc(/C=C3/C(=N)N4C(=NC3=O)SN=C4S(C)(=O)=O)c2C)c1 | 32µM* | · | · | 6% | ·
CC1C/C(=N\NC(=O)c2cccnc2)CC(C)(C)C1 (configuration not stated) | ? | · | · | 4% | ·
CN(C)c1ncc2nc(-c3ccc(Cl)cc3)c(=O)n(-c3ccccc3)c2n1 | ? | · | · | 2.8µM* | ·
O=C1NC(C(=O)O)=CC(c2ccc([N+](=O)[O-])cc2)N1 (configuration not stated) | 14µM* | · | · | · | ·
O=C(NCc1ccccc1)c1ccc(CN2CCOCC2)cc1 | ? | 5 | -16% | 9%[38.3 µM] | 0
CCN(CC)c1nc2c(s1)C(=O)CC(C)(C)C2 | 13µM* | 24 | -13% | -11%[38.3 µM] | 1
Cc1ccc(C(=O)/C=C/C(=O)O)cc1 | 0.45µM* | 7 | ? | -5% | 8
Cc1cc2c3c(c1)C(C)CC(C)(C)N3C(=O)C2=O (configuration not stated) | 0.16µM* | · | · | 22% | ·
CCOC(=O)C1CSC(CC(=O)Nc2ccc(Cl)cc2)C(=O)N1 (configuration not stated) | ? | 34 | -4% | 9%[38.3 µM] | -1
CCN(CC)C(=O)c1ccc(COc2ccccc2Cl)cc1 | ? | ? | 0.35µM* | 45%[38.3 µM] | -3
O=C(CC(c1ccccc1)c1cc(Br)ccc1O)NCC1(c2ccccc2)CCCC1 (configuration not stated) | · | · | · | · | 9

Compound activity: PubChem, National Center for Advancing Translational Sciences (NCATS)
